Source: PubChem BioAssay AID1671190 (National Center for Advancing Translational Sciences (NCATS), 2021)
“And” between values parts separate entries of the source, which are not always exact repeats. Equal values may be shown once. Out of some 580,000 compounds screened, about 6,100 (1.1%) were called active. Not shown: some 15% with an inconclusive outcome. The full list was thinned out, with actives kept by preference. A number with no mark means an inactive call. The call rests on the fitted dose curve; in most records, active means well fitted inhibition curve with a large enough effect; inconclusive means small, poorly fitted or top-dose-only effect, or another doubt; inactive means no such curve, though single readings can be large or run the other way.

The compounds below were run against Polyunsaturated fatty acid lipoxygenase ALOX12 (Homo sapiens) (UniProt P18054) (assay: Primary qHTS assay for inhibitors of human arachidonate 12S-lipoxygenase (ALOX12): Round 2). Conditions: purified 12hLO, xylenol orange hydroperoxide absorbance; series mostly up to 108 µM; activity change, negative = inhibition: at the top concentration.
Chain of Polyunsaturated fatty acid lipoxygenase ALOX12 (Homo sapiens) (P18054 whole entry, looked up): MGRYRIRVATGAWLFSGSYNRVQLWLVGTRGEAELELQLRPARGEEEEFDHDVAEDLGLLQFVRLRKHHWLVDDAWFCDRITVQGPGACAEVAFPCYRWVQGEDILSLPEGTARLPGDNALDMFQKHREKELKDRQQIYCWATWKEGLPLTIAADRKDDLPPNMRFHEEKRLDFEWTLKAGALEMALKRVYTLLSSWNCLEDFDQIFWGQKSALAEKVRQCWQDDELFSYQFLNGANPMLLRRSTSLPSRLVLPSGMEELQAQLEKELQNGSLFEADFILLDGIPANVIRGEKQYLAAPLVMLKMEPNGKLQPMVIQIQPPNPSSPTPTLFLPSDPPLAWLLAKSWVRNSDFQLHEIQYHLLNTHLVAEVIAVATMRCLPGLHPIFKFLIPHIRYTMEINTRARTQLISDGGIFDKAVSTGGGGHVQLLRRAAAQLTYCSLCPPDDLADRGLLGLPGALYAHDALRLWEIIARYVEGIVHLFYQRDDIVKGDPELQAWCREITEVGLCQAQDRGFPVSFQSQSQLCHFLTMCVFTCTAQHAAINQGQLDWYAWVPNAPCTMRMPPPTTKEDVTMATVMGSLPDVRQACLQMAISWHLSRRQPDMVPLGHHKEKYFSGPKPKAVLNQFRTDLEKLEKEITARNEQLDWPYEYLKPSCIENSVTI
Method in brief: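 Purified human 12hLO (150 nM final) in 25 mM Hepes, 0.01% Triton X-100, pH 7.0 was preincubated 15 min at room temperature with compound. Then 40 uM arachidonic acid was added, 30 min. Hydroperoxide was read by Fe-XO absorbance ratio 573/405 nm.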
On the % scale 0 is the no-effect control and ±100 the full control effect; potency means the concentration at half of the fitted maximal effect.

Structure (SMILES) | activity change, negative = inhibition | Potency
C=CCNC(=O)COc1coc(CN2CCN(Cc3ccccc3)CC2)cc1=O | 30.2% | 
O=C(c1ccco1)N1CCN(Cc2cccc(C(F)(F)F)c2)CC1 | 19.9% | 
CCOC(=O)c1c(NC(=O)c2ccc(S(=O)(=O)N3CCCC(C)C3)cc2)sc2c1CCN(C(C)C)C2 (stereo not given) | -18.9% | 
COc1ccc(C(=O)NCC[N+](C)(C)C)cc1 |  | 39.8 µM (active)
Cc1ccc(C)c(C(C)NC(=S)NCc2ccc(Cl)cc2)c1 (stereo not given) |  | 31.6 µM (active)
C/C(=N\NC(=S)NC1CCCCC1)c1ccc(C)o1 |  | 5.01 µM (active)
O=C(NCc1ccc(Cl)c(Cl)c1)C1CCN(c2ncnc3nc[nH]c23)CC1 | -1.44% | 
COc1cccc2cc(S(=O)(=O)c3ccc(Cl)c(Cl)c3)c(=O)oc12 | 30.9% | 
CCc1nnc(NC(=O)C2CC(=O)N(c3ccc4c(c3)OCCO4)C2)s1 (stereo not given) | 6.52% | 
COc1ccccc1N1CCN(C(=O)CSc2nccn3nc(-c4ccccc4)cc23)CC1 | 9.23% | 
Cn1c(=O)c2c(ncn2CCC(=O)NCc2ccc(F)cc2)n(C)c1=O | 9.96% | 
COc1ccc(C2CC(=O)NC(SCC(=O)Nc3c(C)cccc3C)=C2C#N)cc1OC (stereo not given) | -3.6% | 
CCNC(=O)C1CCCN1S(=O)(=O)c1ccc(Br)s1 (stereo not given) | 4.48% | 
COC(=O)C1=C(O)/C(=C/c2ccc(OCC(=O)Nc3ccccc3)cc2)N=C1C |  | 17.8 µM (active)
COC(=O)C[C@@H]1C=C[C@@H](NS(=O)(=O)c2cccc(OC)c2)[C@@H](CO)O1 | -25.2% | 
CCOc1ccc(-c2nc(CN3CCN(C(=O)Nc4ccccc4OC)CC3)c(C)o2)cc1 | -12% | 
COc1ccc(Oc2ccc(NC(=O)Cn3ncc4ccc(OC)c(OC)c4c3=O)cc2)cc1 | 6.84% | 
Cc1ccc(S(=O)(=O)N2CCCC(C(=O)O)C2)cc1F (stereo not given) | -9.4% | 
CN(C)C(=O)c1nc2ccc(Cl)cn2c1CNCc1cccc(OC(F)(F)F)c1 | -10% | 
CN(C)C(=O)c1cccnc1OC1CCN(C(=O)Nc2cc(F)cc(F)c2)C1 (stereo not given) | -0.265% | 

Structure (SMILES) | activity change, negative = inhibition | Potency
O=C(NCC1CCCO1)c1cc(Cl)c2c(c1)OCCO2 (stereo not given) | 9.31% | 
COc1ccc(NC(=O)C(c2ccncc2)n2c(=O)c(-c3cc4ccccc4[nH]3)nc3ccccc32)cc1 (stereo not given) | -17% | 
Cc1ccc(C2C3=C(CC(C)(C)CC3=O)Nc3nc(SCCC(C)C)[nH]c(=O)c32)s1 (stereo not given) | 30.9% | 
COC(=O)c1ccc2nc(-c3cccc(Br)c3)c(Cc3ccc(OC)cc3C)n2c1 |  | 7.94 µM (active)
COC(=O)c1ccc2nc(-c3cccc(Br)c3)c(Cc3ccccc3C(F)(F)F)n2c1 | 0% | 
CC(C)(C)c1ccc(C(=O)NN=C2CCCCC2)cc1 | 48.6% | 
CCc1sc(C(=O)NC(C)C)cc1C | -26.1% | 
O=C(CN1CCN(S(=O)(=O)c2cccc(Cl)c2)CC1)N1CCCCC1 | 0% | 
COc1ccc(-c2nc3cnccn3c2NC2CCCCC2)cc1-c1cccc(Cl)c1 |  | 7.94 µM (active)
COc1ccc(C2/C(=C(/O)c3ccc(OC(C)C)cc3)C(=O)C(=O)N2CCCN2CCOCC2)cc1 (stereo not given) | -14.3% | 
COc1ccc(-c2c(C)c3ccc(O)c(CN4CCCC4)c3oc2=O)cc1OC | -10.4% | 
COc1ccc(S(=O)(=O)N2CCC(C(=O)Nc3cccc(C)c3)CC2)c2cccnc12 | 26.8% | 
O=C(Nc1ccc(Cl)nc1)c1ccc2cc[nH]c2n1 | 5.64% [at 12.5 µM] and 1.76% [at 12.5 µM] | 
CC(=O)C1=C(C)N(Cc2ccc(Cl)cc2)C(=S)NC1c1ccc(F)cc1 (stereo not given) |  | 44.7 µM (active)
Cc1cc(C)c(/C=N/NC(=O)c2ccccc2)c(C)c1 | -20.9% | 
COc1ccc2cc(CNC(=O)c3nccnc3N)ccc2c1 | -2.78% | 
O=C(CN1C(=O)CC2(CCCCC2)C1=O)c1c[nH]c2ccccc12 | 24.3% | 
N#CC1(c2ccc(N)cc2)CCCC1 | 13.6% | 
CC(=O)NC1(C)CCN(Cc2cnc(-c3ccc4c(ccn4C)c3)s2)CC1 |  | 39.8 µM (active)
COc1ccccc1N1CCN(C(=O)C2CCN(S(=O)(=O)c3c(C)noc3/C=C/c3ccc(C)cc3)CC2)CC1 | -5.47% | 

Structure (SMILES) | activity change, negative = inhibition | Potency
CCCCc1ccc(NC(=O)c2cc3c(s2)CCCC3)cc1 | -29.7% | 
CCOC(=O)Cn1c(=O)n(C2CCCCC2)c2nc(-c3cccc(OC)c3)nc(C(N)=O)c21 | -15.8% | 
Cc1ccc(S(=O)(=O)N2CCN(CC(=O)NC(C)c3cccs3)CC2)cc1 (stereo not given) |  | 0.708 µM (active)
CC(=O)c1ccc(NC(=O)C(C)Sc2nnc(-c3ccco3)n2-c2ccccc2)cc1 (stereo not given) | 7.66% | 
C/C(=N\NC(=O)Cc1ccccc1[N+](=O)[O-])c1cccnc1 | 434% | 
COc1cccc(-c2cc(NC(C)=O)c3ncc(-c4cccc(C(C)=O)c4)n3c2)c1 | -5.38% | 
Cc1ncc(-c2ccc(S(=O)(=O)Nc3ccc(F)c(F)c3)cc2)o1 | -25.2% | 
CCCCCCC(C)NC(=O)COC(=O)c1n[nH]c(=O)c2ccccc12 (stereo not given) | -13.7% | 
COc1ccc(OC(=O)CCc2ccc3c(c2)OCCO3)cc1 | -53.4% | 
Fc1ccc(Nc2nc(SCc3ccccc3Cl)nc3ccccc23)cc1 | -21.5% | 
CCOC(=O)c1sc(NC(=O)CSc2nc(C)cc(C(F)(F)F)n2)c(C#N)c1C |  | 20 µM (active)
NCCC(=O)Nc1ccccn1 | -72.1% | 
Cc1ccccc1-n1cnnc1SCC(=O)NC(C)c1cccc2ccccc12 (stereo not given) | 8.99% | 
O=C1Cc2c(-c3ccc(Oc4ccccc4)cc3)n[nH]c2CN1CCc1ccncc1 | 14.1% [at 176 µM] | 
C=CCN(C)C(=O)C[C@@H]1c2nc(NC(=O)c3ccc(C(C)(C)C)cc3)sc2C[C@@H]2[C@](C)(CO)[C@H](O)CC[C@]21C | -2.6% | 
CC(C)N(C(=O)Cn1c(CN2CCOCC2)nc2ccccc21)c1ccccc1 | 11.2% | 
COc1ccccc1-c1nnc(SCC(N)=O)o1 | -10.9% | 
Cc1cccc(-n2nc(-c3c(C)nc4scc(CC(=O)NCCC(C)C)n4c3=O)cc2C)c1C | 72.6% | 
CC(C)c1ccc(Nc2nnc(SCC(=O)c3nnc(-c4ccccc4)o3)s2)cc1 |  | 39.8 µM (active)
O=C(Nc1ccc2c(c1)OCCO2)c1nn(-c2ccccc2)c(=O)c2ccccc12 | 0.0556% | 
